# Assay results taken from PubChem BioAssay AID743279 (National Center for Advancing Translational Sciences (NCATS), 2014).
# The campaign covered roughly 360,000 compounds. About 17,000 (4.7%) were called active. Not shown: some 5% with an inconclusive outcome. Cut-off read from the data, not from the text of the source: active = activity change below about -50%; inconclusive = mostly about -30% to -49%; inactive = weaker than that. The entries come from a sample that favours actives as a whole.
# Assay: qHTS for Inhibitors of Inflammasome Signaling: IL-1-beta AlphaLISA Primary Screen
# Conditions: THP-1 LPS/ATP IL-1B secretion, 16 h; at 57.5 µM, active compounds read low
# In short: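 Secreted IL-1B measured by AlphaLISA bead assay after 16 h compound exposure of THP-1 cells; compounds (final up to 57.5 uM) added 1 h before LPS (250 ng/mL) and ATP (1.25 mM) stimulation; lower signal means less secretion.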
# % is set by controls: 0 for no effect and ±100 for the full control effect.
row,Structure (SMILES),activity change
1,O=C(NCc1ccco1)c1ccc([N+](=O)[O-])cc1Cl,15.3% (inactive)
2,COc1ccc(-n2cc(CNC3CCOCC3)c(-c3cccc(F)c3)n2)cc1,-66.6% (active)
3,CCCCN1C(N)=NC[C@@H]1Cc1ccccc1,5.9% (inactive)
4,Cc1ccc(-c2cnc(C(O)c3cccc(C)c3C)[nH]2)cc1 (configuration not stated),-19.2% (inactive)
5,CCCCNS(=O)(=O)CCNCc1ccccc1OC,3.56% (inactive)
6,CCOC(=O)c1cc2ccccc2n1CC(=O)c1ccccc1,28.5% (inactive)
7,Brc1ccc(OCCn2ccnc2)cc1,-15% (inactive)
8,Cc1cc2nc(-c3ccco3)c(Cc3cccc(F)c3)n2c(C)c1Br,5.29% (inactive)
9,O=C(CC(c1ccccc1)c1ccccc1)NCC(O)c1ccc([N+](=O)[O-])cc1 (configuration not stated),-69.4% (active)
10,CCOC(=O)[C@]12CCCC=C1N(CCC1=CCCCC1)C(=O)[C@H](CC(=O)NCCCOC)C2,60.5% (inactive)
11,CCCC(O)(CCC)C(=O)NN(C(=O)CCl)c1cccc(C)c1,-219% (active)
12,COc1cccc(OCC(=O)NCCS(=O)(=O)N2CCN(c3ccccc3)CC2)c1,21% (inactive)
13,COc1ccc(-c2cc3c(c4c2ccn4C)C2CCC3C2)cn1 (configuration not stated),0% (inactive)
14,Cc1ccc(CNC(=O)c2cccnc2Cl)cc1,55.4% (inactive)
15,COc1cc(CNc2ncnc3c2ncn3[C@H]2CN(Cc3cccs3)C[C@@H](CO)O2)cc(OC)c1OC,0.705% (inactive)
16,CCC(C(=O)NCc1ccccc1)n1c(Cc2cc(F)cc(F)c2)nc2ccccc21 (configuration not stated),-4.41% (inactive)
17,Cc1ccccc1-n1c(SCC(=O)NCc2cccs2)nnc1-c1ccncc1,-2.89% (inactive)
18,CCN(CC)c1ccc(NC(=O)CN2CCN(c3ccccn3)CC2)cc1,2.92% (inactive)
19,O=C(Nc1ccncc1)c1c(F)cccc1F,-66.7% (active)
20,O=C(/C=C/c1ccc(N2CCOCC2)cc1)c1ccccc1,-239% (active)
21,CCCCOCCCNC(=O)C[C@@H]1C[C@@]2(C(=O)OCC)CCCC=C2N(CCC2=CCCCC2)C1=O,-27.8% (inactive)
22,O=C(COc1ccc(S(=O)(=O)N2CCCC2)cc1[N+](=O)[O-])N1CCCCC1,10.9% (inactive)
23,CCOc1ccc(C(O)Cc2nc3ccccc3n2C)cc1 (configuration not stated),-16% (inactive)

row,Structure (SMILES),activity change
1,CCOc1ccc(NC(=O)c2ccc(NC(=O)C3CCCO3)cc2)cc1 (configuration not stated),-7.47% (inactive)
2,CCCCOCCCNC(=O)C[C@@H]1C[C@@]2(C(=O)OC)CCCCC=C2N(CCC2=CCCCC2)C1=O,-57.4% (active)
3,CC(C(=O)NCC1CCCCC1)N(C)Cc1cccc(Cl)c1 (configuration not stated),-16.9% (inactive)
4,COc1ccc2c(c1)C(=O)Nc1cc(Cl)ccc1N2,-52.1% (active)
5,CC(=O)OC1CCC2(C)C(=CCC3C4CC(=O)N(O)C(=O)C4(C)CCC32)C1 (configuration not stated),-9.48% (inactive)
6,Cc1cccc(C)c1-n1nnnc1C(CCc1ccccc1)N1CCN(C/C=C/c2ccccc2)CC1 (configuration not stated),-7.14% (inactive)
7,CC(=O)Nc1ccc(C=Cc2ccc([N+](=O)[O-])cc2)cc1,-18.6% (inactive)
8,CC(C)CNC(=O)C1(C)CCCN1C(=O)CSc1ccccc1 (configuration not stated),24.3% (inactive)
9,CCOC(=O)C1=C(c2ccc(OC)cc2)C(=O)c2ccccc2C1=O,-99% (active)
10,Cn1c(SCC(=O)c2ccccc2)ncc(C(=O)Nc2ccc(F)cc2)c1=O,-2.98% (inactive)
11,Nc1cc(=O)n(Cc2ccccc2)c(=O)n1Cc1ccccc1,-0.791% (inactive)
12,COc1ccc(Nc2ccc3ccccc3c2)cc1,-4.37% (inactive)
13,Cc1nc(N2CCN(c3ccccn3)CC2)c2c(C)c(C(=O)Nc3ccc(F)cc3)sc2n1,-76.8% (active)
14,Cc1ccc(C(O)c2ncc(-c3ccccc3F)[nH]2)cc1F (configuration not stated),0.413% (inactive)
15,CC(C)n1ncc2c(C(=O)N3CCN(Cc4cccs4)CC3)cc(C3CC3)nc21,-6.72% (inactive)
16,Cc1n[nH]c(=O)c2c(NC(=O)CSc3ccccc3F)oc(C)c12,-0.579% (inactive)
17,Cc1nc2ccccc2nc1CC(O)(c1ccccc1)c1ccccc1,3.22% (inactive)
18,COc1ccc(NC(=O)C2(C)Cc3c(-c4cccc(NC(C)=O)c4)ccnc3O2)cc1OC (configuration not stated),-4.57% (inactive)
19,CN(Cc1ccccc1)C(=O)c1ccc(COc2ccccc2)cc1,-71.5% (active)
20,COC(=O)c1cccc(N2C(=O)C3C4C=CC(CC4)C3C2=O)c1 (configuration not stated),15.7% (inactive)
21,OC(CNCc1ccc(Cl)c(Cl)c1)c1ccccc1 (configuration not stated),-69.4% (active)
22,COc1ccc(-c2csc(Nc3ccccn3)n2)cc1,-86.3% (active)
23,Cc1noc(C)c1C(=O)N1CCC1(C)C(=O)NS(=O)(=O)c1ccc(C#N)cc1 (configuration not stated),-5.56% (inactive)

row,Structure (SMILES),activity change
1,O=C(c1ccc(Oc2ccc(Cl)cc2)c([N+](=O)[O-])c1)N1CCCC1,-22.3% (inactive)
2,CCCNC(=O)c1cc(C2CCCN(C(=O)c3ccc4c(c3)CCO4)C2)on1 (configuration not stated),25.3% (inactive)
3,COc1ccc(C(C)(NC(C)=O)c2nc(-c3ccc(S(C)(=O)=O)cc3)cs2)cc1 (configuration not stated),-7.6% (inactive)
4,Cc1csc(NC(=O)C2CCN(S(=O)(=O)c3ccccc3)CC2)n1,-7.33% (inactive)
5,O=C1C(=O)N(CC2COc3ccccc3O2)c2ccccc21 (configuration not stated),11.2% (inactive)
6,O=C(O)C1CCCN1c1nc(Cl)ccc1[N+](=O)[O-] (configuration not stated),-1.43% (inactive)
7,O=c1cc(N2CCCCC2)c(-c2ccccc2)nn1Cc1cccc(F)c1,-2.53% (inactive)
8,CCN(CC)C(=O)c1sc(NC(=O)c2ccco2)c(C#N)c1C,-26.1% (inactive)
9,COc1cccc(/C=N/Nc2ccc(S(=O)(=O)Nc3ccccc3C(=O)O)cc2[N+](=O)[O-])c1O,-5.79% (inactive)
10,Cc1ccc(NC(=S)NC(=O)c2ccc(-c3ccccc3)cc2)c(C)c1,-50.2% (active)
11,O=[N+]([O-])c1cc(S(=O)(=O)NCCc2ccccn2)ccc1Cl,-65.1% (active)
12,O=c1c2ccccc2ncn1CCc1ccncc1,-6.13% (inactive)
13,CCCCn1c(N)c(N(CC(C)C)C(=O)c2ccc(Br)o2)c(=O)[nH]c1=O,-3.41% (inactive)
14,CCOCCCn1c(NN)nc2ccccc2c1=O,-13.8% (inactive)
15,CS(=O)(=O)c1cccc(-c2ccc3nncn3c2)c1,11.3% (inactive)
16,CC1CN(Cc2ccco2)C(=S)N(c2ccccc2)C1=O (configuration not stated),3.29% (inactive)
17,C[C@]12CCC(=O)C=C1C=CC1C2CC[C@@]2(C)C1CC[C@@]21CCC(=O)O1 (some centres not stated),-21.4% (inactive)
18,Cc1cc(NC(=O)Nc2ccccc2[N+](=O)[O-])no1,-17.8% (inactive)
19,C/C(=N\OCC(=O)O)c1ccc(Cl)cc1,0% (inactive)
20,Cc1c(NC(=O)C(C)OC(=O)c2ccccc2O)c(=O)n(-c2ccccc2)n1C (configuration not stated),2.66% (inactive)
21,O=C(Nc1nnc(CCOCCOCCc2nnc(NC(=O)c3ccco3)s2)s1)c1ccco1,-5.99% (inactive)
22,CC1CCN(CCCNC(=O)CN2C(=O)CSc3ccc(S(=O)(=O)N4CCCCC4)cc32)CC1,-0.367% (inactive)
23,CC1CCCCC12NC(=O)N(CC(=O)Nc1ccc(S(=O)(=O)Nc3ncccn3)cc1)C2=O (configuration not stated),-5.14% (inactive)

row,Structure (SMILES),activity change
1,Clc1cccc(-c2nc(NCC3CCCO3)c3ccccc3n2)c1 (configuration not stated),-76.8% (active)
2,O=C(NC1CCCC1)C1c2ccccc2OCC(=O)N1CC(F)(F)F (configuration not stated),35.1% (inactive)
3,CC(=O)c1c(C)n(-c2ccc(C)cc2)c2ccc(O)cc12,12.1% (inactive)
4,C[C@@H]1CN([C@H](C)CO)C(=O)c2cc(-c3ccc(F)cc3)cnc2O[C@H]1CN(C)C(=O)c1ccc(F)cc1,-10.1% (inactive)
5,CC/C(=C(/c1ccccc1)c1ccc(OCC[N+](C)(C)C)cc1)c1ccccc1,-61.5% (active)
6,COc1ccc(S(=O)(=O)N2CCc3ccccc32)cc1C(=O)Nc1cc(S(C)(=O)=O)ccc1Cl,47.6% (inactive)
7,Cc1ccc(-c2nnc(-n3nnc4ccccc43)c3ccccc23)cc1,55.9% (inactive)
8,Nc1ccc(C(=O)N2CCN(S(=O)(=O)c3ccc(Cl)cc3)CC2)cc1[N+](=O)[O-],-21.1% (inactive)
9,Cc1cccc(NC(=O)c2ccc([N+](=O)[O-])o2)c1,-102% (active)
10,O=C(Nc1ccc(S(=O)(=O)Nc2nccs2)cc1)c1cccc(S(=O)(=O)N2CCOCC2)c1,0% (inactive)
11,CCC(C)c1ccccc1N1CC(C(=O)N2CCN(S(=O)(=O)c3ccc(F)cc3)CC2)CC1=O (configuration not stated),-6.2% (inactive)
12,COc1ccccc1NC1=NC(c2ccc(Cl)cc2)N=C(N)N1 (configuration not stated),-13.3% (inactive)
13,CCOC(=O)[C@]12CCC=C1N(Cc1ccccc1)C(=O)[C@H](CC(=O)N1CCCC1)C2,48.2% (inactive)
14,O=C(c1ccc(OC2CCN(Cc3ccccn3)CC2)cc1)N1CCCCCC1,2.11% (inactive)
15,O=C(NCC1CCCCC1)NCC1CCCCC1,5.16% (inactive)
16,COc1cccc(C(O)c2nc(-c3ccc(C)c(C)c3)cs2)c1 (configuration not stated),27% (inactive)
17,O=C(Nc1ccc2c(c1)OCCO2)c1ccoc1,-12.9% (inactive)
18,O=C(NCc1cccnc1)c1cc(C2CCCN(C(=O)CCCc3ccccc3)C2)on1 (configuration not stated),24.4% (inactive)
19,COc1ccc(OC)c(NC(=O)N[C@H](Cc2ccccc2)C(=O)NN)c1,-13.5% (inactive)
20,CCNC(=O)c1ccc(OCC(=O)Nc2ccc(F)cc2)c(OC)c1,-5.56% (inactive)
21,Cc1ccc(F)c(S(=O)(=O)NC(=O)C2(C)CCN2C(=O)CCc2cccs2)c1 (configuration not stated),0.428% (inactive)
22,OC(c1ccc(Cl)cc1)c1ncc(-c2ccc(Cl)cc2)[nH]1 (configuration not stated),-2.78% (inactive)
23,CCN(C(=O)COC(=O)c1ccccc1O)c1cccc2ccccc12,-54.8% (active)
